In PubChem BioAssay (Tox21):
“And” between values parts separate entries of the source, which are not always exact repeats. Identical values can stand only once. Inconclusive results are not listed. A call without a number means that no potency is given here. Where a structure was tested more than once in an assay, its records may differ in their call. The source made the active and inactive calls. Calls follow the shape of the dose curve; as a rule, active = well fitted cell-killing curve with a large enough effect in the repeat runs (not every such curve was filed as active); inconclusive = weak or mixed curves, or effect the other way; inactive = no such curve, though single readings can be large or run the other way.

Experiment: qHTS assay to identify small molecule antagonists of the farnesoid-X-receptor (FXR) signaling pathway - cell viability counter screen (AID 743221); also: nearly all actives have a fitted effect of over 50% in size
Conditions: FXR-bla HEK293T viability, CellTiter-Glo luminescence, 16 h; series mostly up to 62.6 µM
From the text: National Center for Advancing Translational Sciences [NCATS]
NIH Chemical Genomics Center [NCGC]
U.S. Environmental Protection Agency [EPA]
National Institutes of Environmental Health Sciences [NIEHS]
National Toxicology Program [NTP]
U.S. Food and Drug Administration [FDA]
The farnesoid-X-receptor (FXR), a nuclear hormone receptor, is highly expressed in liver, intestine, kidney and adrenal cortex. Natural ligands of FXR are the bile acids (Cholic acid, Chenodeoxy cholic acid etc). FXR is an important regulator of diverse metabolic pathways, including the bile acid homeostasis, lipid and glucose metabolisms. FXR regulates the expression of target genes by binding either as a monomer or as a heterodimer with the retinoid X receptor (RXR). Numerous studies have reported that FXR exerts protective function during cholestasis, diabetes, liver regeneration, and cancer. To identify compounds that inhibit FXR signaling, GeneBLAzer FXR-UAS-bla HEK 293T cell line (Invitrogen, Carlsbad, CA) containing a beta-lactamase reporter gene under the control of a UAS response element was used to screen the Tox21 10K compound library. The cytotoxicity of the Tox21 compound library against the FXR-bla cell line was tested in parallel by measuring the cell viability using CellTiter-Glo assay in the same wells.
Tox21 Assay Protocol Summary:
FXR-bla cells were dispensed at 5000 cells/5uL/well in 1536-well black wall/clear bottom plates using a Multidrop Combi (Thermo Fisher Scientific, Waltham, MA) dispenser. After the assay plates were incubated at 37 C and 5% CO2 for 5 h, 23 nL of compounds dissolved in DMSO, positive controls or DMSO only was transferred to the assay plate by a Pintool station (Kalypsys, San Diego, CA), followed by addition of 1 uL Chenodeoxycholic acid (50 uM, final concentration in the wells). The assay plates were incubated at 37C for 16 h. After 1 uL of LiveBLAzerTM B/G FRET substrate was added using a Bioraptr Flying Reagent Dispenser (FRD) workstation (Beckman Coulter, Indianapolis, IN), the plates were incubated at room temperature for 2 h, and fluorescence intensity was measured by an Envision plate reader (PerkinElmer, Shelton, CT). For cell viability readout that measures cytotoxicity, 4uL/well of CellTiter-Glo reagent was added into the assay plates using a Bioraptr FRD. After 30 min incubation at room temperature, the luminescence intensity in the plates was measured using a ViewLux plate reader (PerkinElmer).
Potency is read from the fitted curve at half-maximal effect.

**Q.** With `C[C@H]1C[C@H]2[C@@H]3CCC4=CC(=O)C=C[C@]4(C)[C@@]3(F)[C@@H](O)C[C@]2(C)[C@@]1(O)C(=O)CO` as the compound, how does the Potency read?
**A.** inactive

**Q.** Which Potency does the source give for `COCCCOc1ccnc(CS(=O)c2nc3ccccc3[nH]2)c1C` (stereo not given) here?
**A.** inactive

**Q.** With `CCC(O)OCCCOC` (stereo not given) as the compound, how does the Potency read?
**A.** inactive

**Q.** With `Cc1ccc2oc(=O)ccc2c1` as the compound, how does the Potency read?
**A.** inactive

**Q.** For `CCCCCCCCCCCCc1ccccc1`, which Potency is on record?
**A.** inactive

**Q.** For `O=C(O)c1cc(C(=O)O)cc(S(=O)(=O)O)c1`, which Potency is on record?
**A.** inactive

**Q.** For `O=C(O)c1ccc2c(c1)C(=O)OC2=O`, which Potency is on record?
**A.** inactive

**Q.** Which Potency does the source give for `CC[C@H](C)C(=O)O[C@H]1C[C@@H](C)C=C2C=C[C@H](C)[C@H](CC[C@@H]3C[C@@H](O)CC(=O)O3)[C@H]21` here?
**A.** 62.5 µM (active) and inactive

**Q.** Which Potency does the source give for `Nc1cc([N+](=O)[O-])ccc1O` here?
**A.** inactive

**Q.** With `CC(c1cc2ccccc2s1)N(O)C(N)=O` (stereo not given) as the compound, how does the Potency read?
**A.** inactive

**Q.** For `C=CCNC(N)=S`, which Potency is on record?
**A.** inactive

**Q.** With `CCCCC(CC)COC(=O)CS` (stereo not given) as the compound, how does the Potency read?
**A.** inactive

**Q.** Which Potency does the source give for `O=C(OCCOCCOC(=O)c1ccccc1)c1ccccc1` here?
**A.** inactive

**Q.** With `C[Si](O[Si](C)(C)C)O[Si](C)(C)C` as the compound, how does the Potency read?
**A.** inactive

**Q.** Which Potency does the source give for `OCCOCCN1CCN(C2=Nc3ccccc3Sc3ccccc32)CC1` here?
**A.** inactive

**Q.** Which Potency does the source give for `CCCCC(CC)CO` (stereo not given) here?
**A.** inactive

**Q.** For `O=C(O)CCCC[C@@H]1SC[C@@H]2NC(=O)N[C@@H]21`, which Potency is on record?
**A.** inactive

**Q.** Which Potency does the source give for `c1c[nH]cn1` here?
**A.** inactive

**Q.** Which Potency does the source give for `CC(=O)c1ccccc1` here?
**A.** inactive

**Q.** With `CC1CCC2CC1C2(C)C` (stereo not given) as the compound, how does the Potency read?
**A.** inactive

**Q.** Which Potency does the source give for `O=C(CC(C(=O)OC1CCCCC1)S(=O)(=O)O)OC1CCCCC1` (stereo not given) here?
**A.** inactive

**Q.** For `C=C(C)C(=O)Nc1ccc(Cl)c(Cl)c1`, which Potency is on record?
**A.** inactive

**Q.** With `CCCCCC(N)=O` as the compound, how does the Potency read?
**A.** inactive

**Q.** Which Potency does the source give for `CN(C)CCOCCN(C)C` here?
**A.** inactive

**Q.** For `Cc1occc(=O)c1O`, which Potency is on record?
**A.** inactive

**Q.** With `CC(=O)Nc1cccc(O)c1` as the compound, how does the Potency read?
**A.** inactive

**Q.** With `COc1cc(Cc2cnc(N)nc2N)cc(OC)c1OC` as the compound, how does the Potency read?
**A.** inactive

**Q.** Which Potency does the source give for `COS(C)(=O)=O` here?
**A.** inactive

**Q.** Which Potency does the source give for `O=c1[nH]c(=O)n([C@H]2C[C@H](O)[C@@H](CO)O2)cc1Br` here?
**A.** inactive

**Q.** Which Potency does the source give for `Cc1cc(C)c(C)cc1C` here?
**A.** inactive

**Q.** Which Potency does the source give for `CCN(CC)CCCC(C)Nc1ccnc2cc(Cl)ccc12` (stereo not given) here?
**A.** inactive

**Q.** With `O=S(=O)(O)c1ccc2ccccc2c1` as the compound, how does the Potency read?
**A.** inactive and 34.8 µM (active)

**Q.** With `CCCCCCOCCO` as the compound, how does the Potency read?
**A.** inactive

**Q.** For `O=C(O)c1ccccc1C(c1ccc(O)cc1)c1ccc(O)cc1`, which Potency is on record?
**A.** inactive

**Q.** For `Oc1cccc2ccccc12`, which Potency is on record?
**A.** inactive

**Q.** Which Potency does the source give for `CCc1ccc(CCOc2ccc(CC3SC(=O)NC3=O)cc2)nc1` (stereo not given) here?
**A.** inactive

**Q.** With `Nc1ccccc1[N+](=O)[O-]` as the compound, how does the Potency read?
**A.** inactive

**Q.** With `Cc1cnc(C(=O)NCCc2ccc(S(=O)(=O)NC(=O)NC3CCCCC3)cc2)cn1` as the compound, how does the Potency read?
**A.** inactive

**Q.** For `CC(=O)CC(=O)Nc1ccccc1C`, which Potency is on record?
**A.** inactive

**Q.** Which Potency does the source give for `CCCCCCCCCCCCCCO` here?
**A.** inactive
